# Test results published in ChEMBL document CHEMBL1201862, “PubChem BioAssay data set” (2004).
# Hit rate of the full screen: of about 400,000 compounds, about 2,100 (0.53%) were called active. Roughly 14% stayed inconclusive and do not appear here. The sample holds actives, similar compounds and a random draw of the others, so the mix is not that of the screen. The rule behind the calls is not given here.
# Target: Ataxin-2 (Homo sapiens) (UniProt Q99700)
# Test: qHTS for Inhibitors of ATXN expression.
# Format: functional
# Sequence of Ataxin-2 (Homo sapiens) (Q99700 whole entry): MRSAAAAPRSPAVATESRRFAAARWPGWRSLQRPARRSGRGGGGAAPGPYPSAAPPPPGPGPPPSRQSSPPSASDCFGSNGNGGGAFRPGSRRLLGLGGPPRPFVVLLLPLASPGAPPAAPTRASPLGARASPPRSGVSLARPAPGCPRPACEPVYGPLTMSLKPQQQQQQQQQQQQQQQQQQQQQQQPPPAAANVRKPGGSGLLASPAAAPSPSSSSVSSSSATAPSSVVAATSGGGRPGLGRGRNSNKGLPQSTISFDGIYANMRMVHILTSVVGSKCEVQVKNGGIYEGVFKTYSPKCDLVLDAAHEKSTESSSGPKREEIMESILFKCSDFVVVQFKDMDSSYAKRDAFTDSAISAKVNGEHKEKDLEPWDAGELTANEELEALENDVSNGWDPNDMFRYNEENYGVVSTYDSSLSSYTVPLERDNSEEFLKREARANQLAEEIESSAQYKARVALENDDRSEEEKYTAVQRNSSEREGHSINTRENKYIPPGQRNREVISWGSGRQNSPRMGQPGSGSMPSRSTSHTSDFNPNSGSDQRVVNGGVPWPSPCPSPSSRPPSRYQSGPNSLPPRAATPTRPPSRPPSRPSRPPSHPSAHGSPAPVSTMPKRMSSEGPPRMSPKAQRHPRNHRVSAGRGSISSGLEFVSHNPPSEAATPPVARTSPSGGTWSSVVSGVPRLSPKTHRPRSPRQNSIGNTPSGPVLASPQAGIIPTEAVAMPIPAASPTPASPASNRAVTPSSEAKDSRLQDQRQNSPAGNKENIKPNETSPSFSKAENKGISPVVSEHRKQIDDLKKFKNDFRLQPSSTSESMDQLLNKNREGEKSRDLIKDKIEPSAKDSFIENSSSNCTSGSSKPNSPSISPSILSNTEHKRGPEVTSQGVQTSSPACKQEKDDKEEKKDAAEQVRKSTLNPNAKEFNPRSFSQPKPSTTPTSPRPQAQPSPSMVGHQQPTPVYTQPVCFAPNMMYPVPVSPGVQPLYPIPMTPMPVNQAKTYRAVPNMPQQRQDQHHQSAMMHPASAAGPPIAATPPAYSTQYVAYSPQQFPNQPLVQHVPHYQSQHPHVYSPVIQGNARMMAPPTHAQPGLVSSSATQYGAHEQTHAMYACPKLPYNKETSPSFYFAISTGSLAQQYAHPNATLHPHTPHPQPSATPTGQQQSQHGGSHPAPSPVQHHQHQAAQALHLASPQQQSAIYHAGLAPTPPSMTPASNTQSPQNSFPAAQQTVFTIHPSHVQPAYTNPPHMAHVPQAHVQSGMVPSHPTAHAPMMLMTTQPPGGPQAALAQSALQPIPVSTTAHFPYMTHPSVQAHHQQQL
row,Compound,Potency
1,O=C(N/N=C/c1ccc(-c2ccc([N+](=O)[O-])cc2)o1)c1cccnc1,inactive
2,CN1CCC(N(C)C(=O)c2sc3cc(F)ccc3c2Cl)CC1,inactive
3,COc1cccc(C(=O)C(C#N)=C(SC)SC)c1,14.1 µM (active)
4,COc1ccc(NC2=C(C(C)=O)C(c3ccc(OC)cc3)C(C(C)=O)C(C)(O)C2)cc1 (stereo not drawn),inactive
5,C[C@@H]1C(c2cccc(Cl)c2)=NN(c2ccc(Br)cc2)[C@H]1C(=O)N1CCOC1=O,inactive
6,Cc1cc(C(=O)N/N=C/c2cc(Br)cc(Br)c2OC(=O)c2cccc(F)c2)[nH]n1,inactive
7,COc1ccc(-c2csc(-c3cccs3)n2)cc1OC,inactive
8,Cc1ccc2nc(N3CC(C)OC(C)C3)nc(-c3ccccc3)c2c1 (stereo not drawn),inactive
9,O=C1c2ccccc2S(=O)(=O)c2cc(N3CCC4(CC3)OCCO4)ccc21,inactive
10,C=CCC[C@@H](Cc1ccc(F)cc1)C(=O)OC[C@@H]1CCCN1C(=O)[C@@H](CC=C)CC(=O)N[C@@H](CO)Cc1ccccc1,28.2 µM (active)
11,Cc1cccc(Cn2c(CN3CCC(C(=O)NCc4cccnc4)CC3)cc3ccccc32)c1,22.4 µM (active)
12,CNc1snc(C)c1C(=O)OCC(=O)N(C)c1ccccc1,inactive
13,Cc1ccc(S(=O)(=O)N(CC(O)Cn2c3ccccc3c3ccccc32)c2cccc(C(=O)NCCO)c2)cc1 (stereo not drawn),35.5 µM (active)
14,CC1=CC(=O)C=C/C1=C(/c1ccc(O)cc1C)c1ccccc1S(=O)(=O)O,inactive
15,Cc1cc(S(=O)(=O)NC2CC(C)(C)NC(C)(C)C2)c(Cl)cc1Cl,inactive
16,COCCNc1c2c(c(C#N)c3nc4ccccc4n13)CCCC2,inactive
17,N#Cc1ncc(Cc2ccccc2)nc1C#N,39.8 µM (active)
18,COc1cc(CNCCCN2CCOCC2)cc(Br)c1OCc1ccc(Cl)cc1,33.6 µM (active)
19,O=C(COC(=O)c1c(F)cccc1F)NC(=O)NCc1ccccc1,inactive
20,O=C(COC(=O)c1ccc(Cl)nc1)Nc1ccc2c(c1)CCC2,inactive
21,COc1ccccc1OCCn1c(C)c(C=O)c2ccccc21,inactive
22,Nc1nc(CCl)nc(Nc2ccccc2)n1,28.2 µM (active)
23,COc1ccccc1Oc1ccc(N/C=C/C(=O)c2ccco2)cc1,inactive
24,COc1ccc(C[C@@H]2OC3(C=CC(=O)C=C3)O[C@H]2Cc2ccc(OC)cc2)cc1,3.98 µM (active)
25,CN1C(=S)N(c2cccnc2)C(=O)/C1=C\c1ccc(N(C)C)cc1,20 µM (active)
26,O=C(CSc1cn(CCNC(=O)c2cccc(C(F)(F)F)c2)c2ccccc12)Nc1ccc2c(c1)OCCO2,35.5 µM (active)

row,Compound,Potency
1,COc1ccc(NC(=O)Cn2c(SCc3cc(C)ccc3C)nc3ccncc32)c(OC)c1OC,39.8 µM (active)
2,O=C(NCc1cccs1)C(Cc1ccccc1)n1cccc1 (stereo not drawn),inactive
3,O=C(CC(=O)N/N=C/c1ccc(C(=O)O)cc1)NCCc1ccccc1,inactive
4,CN(C)CCN=c1cc(-c2ccccc2)oc2ccc(Cl)cc12,inactive
5,COc1cc(C(=O)NNC(=O)c2ccccc2OCc2c(C)noc2C)cc(OC)c1OC,inactive
6,Cc1nc(SCc2ccccc2)c2ccsc2n1,inactive
7,Cc1c(NS(=O)(=O)c2cc([N+](=O)[O-])ccc2Cl)c(=O)n(-c2ccccc2)n1C,inactive
8,COc1cccc(C(=O)Oc2c(Sc3ccc(C)cc3)c(C)nn2C(C)(C)C)c1OC,20 µM (active)
9,O=C(c1cc([N+](=O)[O-])cc([N+](=O)[O-])c1)N1CCN(Cc2ccc3c(c2)OCO3)CC1,inactive
10,CCS(=O)(=O)N1CCN(Cc2c[nH]c3ccccc23)CC1,inactive
11,COC(=O)c1ccc(N2C(c3cc(OC)cc(OC)c3)=Cc3ccc(-c4ccc(C(N)=O)cc4)cc3C2CC(=O)C2CC2)cc1 (stereo not drawn),inactive
12,C/C=C(\C)C(=O)OC1CC(C)(C)C[C@H]2C3=CC[C@@H]4[C@@]5(C)CCC(O[C@@H]6O[C@@H](C(=O)O)[C@@H](O)C(O[C@@H]7OC[C@H](O)[C@@H](O)[C@@H]7O[C@@H]7OC(CO)C(O)[C@@H](O)[C@@H]7O)C6O[C@@H]6OC(CO)C(O)C(O)C6O)[C@@](C)(CO)[C@@H]5CC[C@]4(C)[C@]3(C)CC(O)[C@@]12CO (stereo partly drawn),31.6 µM (active)
13,O=C(COC(=O)c1cc(O)nc2ccccc12)NCc1ccc(Cl)cc1,inactive
14,CCCCc1c(-c2ccccc2OC)ncn1C1CCCC1,22.4 µM (active)
15,Sc1nnc(-c2ccco2)n1-c1ccc(Br)cc1,inactive
16,O=c1c2ccccc2nc2ccccn12,inactive
17,COc1ccc(-c2cc(=O)oc3c4c(ccc23)OCN(Cc2cccc(OC)c2)C4)cc1,inactive
18,C[C@@H]1CN([C@@H](C)CO)C(=O)CCCn2nncc2CO[C@H]1CN(C)Cc1ccc(-c2ccccc2)cc1,28.2 µM (active)
19,O=C1CC(c2ccccc2Cl)=NN(c2ncnc3ccccc23)C1=O,inactive
20,O=C(c1ccc(-n2c(SCc3cc(F)ccc3F)nc3ccccc3c2=O)cc1)N1CCOCC1,inactive
21,Cc1cc(-c2nc3cccnc3s2)ccc1NS(=O)(=O)c1cccs1,inactive
22,CN1CCN(S(=O)(=O)c2cc([N+](=O)[O-])ccc2N/N=C/c2ccc(Cl)cc2)CC1,inactive
23,CCc1nc2ccc(C(=O)Nc3ccc(Cl)c(Cl)c3)cn2c1N(C)Cc1ccc(OC)cc1,20 µM (active)
24,CC(C)(C)c1cc(CP(=O)(c2ccccc2)c2ccccc2)cc(C(C)(C)C)c1O,inactive
25,CCS(=O)(=O)Nc1cc2c3c(c1)CCC(=O)N3CCC2,inactive
26,COC(=O)C1=C(C)N(Cc2ccccc2)C(NCc2ccccc2)=N[C@H]1c1cccc(C(F)(F)F)c1,35.5 µM (active)

row,Compound,Potency
1,COC(=O)Cc1c(C)c2ccc(O)c(CNCc3ccc(OC)c(OC)c3)c2oc1=O,inactive
2,O=C(C1CCCO1)N1CCN(C(=O)C23CC4CC(CC(C4)C2)C3)CC1 (stereo not drawn),inactive
3,COc1ccccc1C(C[N+](=O)[O-])c1c(N)n(C)c(=O)n(C)c1=O (stereo not drawn),14.1 µM (active)
4,COC(=O)c1sc(-c2ccc(Cl)cc2)cc1NC(=O)/C=C/C(=O)O,28.2 µM (active)
5,Cc1c(Cl)cccc1N(CC(=O)NC(C)c1ccccc1)S(C)(=O)=O (stereo not drawn),inactive
6,Cc1n[nH]c(C)c1N1C(=O)c2cccc3c(Br)ccc(c23)C1=O,inactive
7,CC(=O)OCCn1c2nc(=O)[nH]c(=O)c-2nc2cc(C)c(C)cc21,inactive
8,Cc1ccc2c(Cl)cc(Cl)c(OCC(=O)OCC(=O)Nc3ccc(C#N)cc3)c2n1,inactive
9,Nc1cccc2c1C(=O)N(Cc1cccc(Cl)c1)C2=O,inactive
10,Cc1ccc(NC(=O)c2ccc(Nc3c([N+](=O)[O-])cc([N+](=O)[O-])cc3[N+](=O)[O-])cc2)cc1,15.8 µM (active)
11,CCCCCCSc1cc(-c2nc3cnccn3c2NCCCC)ccc1OC,inactive
12,CC(C)(C)OC(=O)NCCc1nnc(S(=O)(=O)Cc2ccc(Cl)cc2Cl)o1,17.8 µM (active)
13,C=CCN1C(=O)/C(=C2\C(=O)Nc3ccccc32)S/C1=N/c1ccc(O)cc1,31.6 µM (active)
14,CC1CCN(C(=O)c2cc(Cl)ccc2NC(=O)c2ccco2)CC1,inactive
15,CC(=O)Oc1ccc2cc(-c3cccnc3)c(=O)oc2c1,inactive
16,O=C(CCCN1C(=O)c2cccnc2C1=O)Nc1ccccc1F,inactive
17,CCOc1ccc2nc(O)c(CN(Cc3ccco3)C(CC)c3nnnn3Cc3ccccc3)cc2c1 (stereo not drawn),20 µM (active)
18,Cc1cc(NC(=S)NC(=O)c2ccccc2)ccc1-c1cc2ccccc2oc1=O,17.8 µM (active)
19,Cn1nc(C(=O)Nc2ccc(Br)cc2)cc1C(=O)Nc1ccc(Br)cc1,inactive
20,Nc1cccc2c1C(=O)N(C(=O)c1cccc(S(=O)(=O)N3CCCC3)c1)C2=O,inactive
21,C/C(=N\NC(=O)C1COc2ccccc2O1)c1ccc(N2CCOCC2)cc1 (stereo not drawn),inactive
22,O=C(O)c1c2c(nc3ccc(Cl)cc13)CCC2,inactive
23,O=S(=O)([N-]c1nc2ccccc2nc1-[n+]1ccn(Cc2ccccc2)c1)c1ccc(Br)cc1,inactive
24,CNC(=O)c1sc(N2N=C3/C(=C/c4ccccc4)CCCC3C2c2ccccc2)nc1C (stereo not drawn),inactive
25,O=C(Nc1nc2ccc([N+](=O)[O-])cc2s1)c1ccc(S(=O)(=O)N2CCCc3ccccc32)cc1,inactive
26,Cc1cccc(N2C(=O)c3ccccc3C2=O)n1,inactive

row,Compound,Potency
1,Cn1cccc1C1C=C(c2ccc(C(C)(C)C)cc2)Nc2ncnn21 (stereo not drawn),inactive
2,CCn1c(=N)c(C(=O)NC2CCCCC2)cc2c(=O)n3cccc(C)c3nc21,inactive
3,COc1ccc(C(=O)NNC(=O)CSc2nc3c(=O)n(C)c(=O)n(C)c3[nH]2)cc1,inactive
4,COc1ccc(/C=C2/C(=O)ON=C2C)cc1Br,inactive
5,C#CCOCCOCCOCCNc1nc(N2CCN(C(=O)CCCCCCCCCCNC(=O)[C@H](CCCCN)n3cc(C)nn3)CC2)nc(N2CCN(C(=O)CCCCCCCCCCNC(=O)[C@H](CO)n3cc(CCCSC)nn3)CC2)n1,31.6 µM (active)
6,O=[N+]([O-])c1ccc(S(=O)(=O)c2ccccc2)nc1,5.62 µM (active)
7,COc1ccccc1Nc1c2ccccc2nc2ccccc12,inactive
8,CN(C(=O)CSc1nc2ccc(NC(=O)c3ccco3)cc2s1)c1ccccc1,39.8 µM (active)
9,C#CCOCCOCCOCCNc1nc(N2CCN(C(=O)CCCCCCCCCCNC(=O)Cn3cc(CCCCCN)nn3)CC2)nc(N2CCN(C(=O)CCCCCCCCCCNC(=O)[C@@H]([C@H](C)O)n3cc(C)nn3)CC2)n1,28.2 µM (active)
10,COc1cc(/C=C/c2sc3ccccc3[n+]2CCCS(=O)(=O)[O-])ccc1O,18.9 µM (active)
11,O=C(NCCC1=CCCCC1)C1CCC(CNc2nc(S)nc3ccccc23)CC1 (stereo not drawn),23.8 µM (active)
12,CC[n+]1c(/C=C2/C=C(C)CC(C)(C)C2)sc2ccc(OC)cc21,39.8 µM (active)
13,O=C(Cc1ccccc1)N/N=C/c1cc(Br)cc(Cl)c1O,inactive
14,O=C(c1cnn(-c2ccccc2)c1)c1ccccc1O,inactive
15,Cc1ccc(C2C=C(c3ccccc3OC(F)F)Nc3ncnn32)cc1 (stereo not drawn),inactive
16,Cc1ccccc1C(=O)NNc1ncnc2c1cnn2C,inactive
17,N=c1c(C(=O)NCCc2ccccc2)cc2c(=O)n3ccccc3nc2n1CC1CCCO1 (stereo not drawn),inactive
18,CC(C)c1ccc(CN2CCN(C(=O)CCl)CC2)cc1,15.8 µM (active)
19,CCOc1ccc2nc(NCCNS(=O)(=O)c3ccccc3)c(C#N)cc2c1,inactive
20,C=CCOc1c(Br)cc(CNCCCN2CCOCC2)cc1OC,inactive
21,CCOC(=O)N1CCN(S(=O)(=O)c2ccc3c4c(cccc24)C(=O)N3)CC1,inactive
22,CCOc1ccc(N2CC(c3nc4ccccc4n3CCCOc3ccccc3)CC2=O)cc1 (stereo not drawn),22.4 µM (active)
23,COCCNC(=O)c1c(N)n(CCC2=CCCCC2)c2nc3ccccc3nc12,inactive
24,Cc1ccc(CNS(=O)(=O)c2ccc3c(c2)CCN3C(=O)CCCC(=O)O)cc1,inactive
25,Cc1cccc(N2C(=O)/C(=C\Nc3ccccc3)c3ccccc3C2=O)n1,inactive
